SMILES strings stand for the structures. Results filed as inconclusive are left out. Calls of active or inactive are those of the source. Rule for the calls: active = hit-call score of the fitted dose curve at least 0.9, where 1 is the maximum; inconclusive = response in the unintended direction; inactive = score below 0.9.

The text below walks through data of PubChem BioAssay (EPA / NIEHS).

Sequence of human Vitamin D Receptor (VDR), VDR (gene 7421) (P11473 whole entry, looked up, the tested form may be a part): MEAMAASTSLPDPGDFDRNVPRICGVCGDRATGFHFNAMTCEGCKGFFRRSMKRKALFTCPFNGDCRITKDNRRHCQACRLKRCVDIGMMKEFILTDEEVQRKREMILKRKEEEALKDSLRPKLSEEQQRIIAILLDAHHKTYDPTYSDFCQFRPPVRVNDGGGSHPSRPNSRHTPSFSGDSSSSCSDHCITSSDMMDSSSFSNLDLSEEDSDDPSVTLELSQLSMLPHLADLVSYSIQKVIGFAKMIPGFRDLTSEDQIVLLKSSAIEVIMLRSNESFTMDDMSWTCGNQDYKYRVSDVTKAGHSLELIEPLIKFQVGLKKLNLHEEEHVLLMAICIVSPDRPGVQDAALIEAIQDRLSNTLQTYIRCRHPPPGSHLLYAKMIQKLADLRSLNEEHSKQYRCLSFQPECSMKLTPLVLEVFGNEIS

This assay concerns the target human Vitamin D Receptor (VDR), VDR (gene 7421) (UniProt P11473). The assay is described as follows: ATG_VDR_TRANS: Attagene TRANS-FACTORIAL HepG2 Assay for human Vitamin D Receptor (VDR) (AID 2283022). In outline:
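Fluorescence of labelled reporter cDNA fragments, resolved by capillary electrophoresis, gives mRNA induction after 24 h treatment of HepG2 cells carrying transfected Gal4-fusion reporter units. Activity is fitted in the positive direction with DMSO as baseline.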
Regarding `CCCCNS(=O)(=O)c1ccccc1`, the outcome was inactive. As to `O=C(O)CCC(=O)O`, the compound was called inactive. Under `Cc1cc(C)c(C=O)c(C)c1` stands “inactive”; under `C=C[Si](OCCOC)(OCCOC)OCCOC`, “inactive”. For the compound `CC(=O)/C=C/C1C(C)=CCCC1(C)C` (stereo not given), the compound was called inactive. As to `CC(=O)C(C)C`, the compound was called inactive. On to `CC(C)=NNC(N)=S`, for which the result was inactive. Take `CC(=O)CCC1=C(C)CCCC1(C)C`: the outcome was inactive. Under `CC(C)(C)N` stands “inactive”; under `CCN1CCCC1=O`, “inactive”. For `C=C(C)C(=O)OCCOC(=O)C(=C)C`, the call was inactive. As for `C=CC(C)(CCC=C(C)C)OC(=O)C=Cc1ccccc1` (stereo not given), the entry is “inactive”; as for `CCCCOC(=O)CCC(C)=O`, “inactive”; as for `CC(C)c1cc(C(C)C)cc(C(C)C)c1`, “inactive”. In the case of `OCCCc1ccccc1`, the call was inactive. Take `CCCCOC(=O)C(C)CC` (stereo not given): the compound was classed as inactive. Turning to `CN1CCN(C)CC1`, the compound was called inactive.

`COc1nccnc1CC(C)C`: the compound was classed as inactive. On to `CCCCC(CC)COC(=O)/C=C/c1ccc(OC)cc1` (stereo not given), for which the result was inactive. As for `CC(C)COC(=O)CC(C(=O)OCC(C)C)S(=O)(=O)O` (stereo not given), the entry is “inactive”. In the case of `CC1(C)[C@@H]2CC[C@@]1(C)C(=O)C2`, the result was inactive. As to `CCCCC/C=C\C/C=C\CCCCCCCC(=O)O`, the result was inactive. In the case of `Cc1ccccc1CCO`, the compound was classed as inactive. Under `COC(=O)CC(C)CCC=C(C)C` (stereo not given) stands “inactive”. Take `CCCC(CC)c1ccccc1` (stereo not given): the outcome was inactive.

For `CC1CCC(=O)C1=O` (stereo not given), the call was inactive. Under `Cc1cccc(C(C)(C)C)c1O` stands “inactive”; under `C=C(C)C(=O)OCC(O)COc1ccc(C(C)(C)c2ccc(OCC(O)COC(=O)C(=C)C)cc2)cc1` (stereo not given), “inactive”. Under `CC(=O)OCC=C(C)C` stands “inactive”; under `O=C(O[C@@H]1Cc2c(O)cc(O)cc2O[C@@H]1c1cc(O)c(O)c(O)c1)c1cc(O)c(O)c(O)c1`, “inactive”.

As for `NNS(=O)(=O)c1ccc(Oc2ccc(S(=O)(=O)NN)cc2)cc1`, the compound was classed as inactive.

For the compound `CC(=O)OCc1ccccc1`, the compound was called inactive.

Take `CCc1cccc(CC)c1`: the result was inactive.

Consider `CC(=O)OCCc1ccccc1`, for which the call was inactive. As for `C=CCOC(=O)c1ccc(C(=O)OCC=C)c(C(=O)OCC=C)c1`, the entry is “inactive”.
